# In the supplement of paper PMC8728848:
# The full list was thinned out, with the strongest signals kept by preference.
# B1: MXA PilAct-eGFP (Myxococcus xanthus), Q59589 (protein)
# chain: MRVSRFNPRNRGFTLIELMIVVAIIGILAAIAIPNFIKFQARSKQSEAKTNLKALYTAQKSFFSEKDRYSDFANEIGFAPERGNRYGYRVSAAAGDCEVRNAADLPVPAAGVPCISNDSFRFGANSAIDDPTPVVARFVPQGAAGWNTTLGVQPTIADCPNCNFFAGARGNADNEATFDDWVIAGFEGSGQVGPCSEAGNVASGTPYNTRNDVACDGAAQ
# Tests used:
# Assay in all cases: glycan array binding signal (z-score within array); higher = stronger binding
# Details in all cases: glycan notation: IUPAC condensed, linker removed
# [1] = target: Fuc(a1-2)Gal(b1-3)GalNAc(a1-3)[Fuc(a1-2)]Gal(b1-4)Glc
# Method in brief: (§1)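 Negative Z-scores can be read as non-binding. The Z-score is calculated within each array and then averaged across arrays of one protein sequence at different concentrations or buffers and across linkers. Arrays, 3228 in all, were curated from the Consortium for Functional Glycomics database and kept only where the protein sequence was available.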
# [2] = target: Fuc(a1-2)Gal(b1-3)GlcNAc(b1-3)GalNAc
# Method in brief: as §1
# [3] = target: Fuc(a1-2)Gal(b1-3)GlcNAc(b1-3)[Neu5Ac(a2-6)Gal(b1-4)GlcNAc(b1-6)]Gal(b1-4)Glc
# Method in brief: as §1
# [4] = target: Fuc(a1-2)Gal(b1-4)GlcNAc(b1-3)Gal(b1-4)GlcNAc
# Method in brief: as §1
# [5] = target: Fuc(a1-2)Gal(b1-4)GlcNAc(b1-3)Gal(b1-4)GlcNAc(b1-3)Gal(b1-4)GlcNAc
# Method in brief: as §1
# [6] = target: Fuc(a1-2)Gal(b1-4)[Fuc(a1-3)]GlcNAc(b1-2)Man(a1-3)[Fuc(a1-2)Gal(b1-4)[Fuc(a1-3)]GlcNAc(b1-2)Man(a1-6)]Man(b1-4)GlcNAc(b1-4)[Fuc(a1-6)]GlcNAc
# Method in brief: as §1
# [7] = target: Fuc(a1-2)Gal(b1-4)[Fuc(a1-3)]GlcNAc(b1-3)Gal(b1-4)[Fuc(a1-3)]GlcNAc(b1-3)Gal(b1-4)[Fuc(a1-3)]GlcNAc
# Method in brief: as §1
# [8] = target: Fuc(a1-2)Gal3S(b1-4)GlcNAc
# Method in brief: as §1
# [9] = target: Fuc(a1-2)[Gal(a1-3)]Gal(b1-4)GlcNAc
# Method in brief: as §1
# [10] = target: Fuc(a1-2)[Gal(a1-3)]Gal(b1-4)GlcNAc(b1-2)Man
# Method in brief: as §1
# [11] = target: Fuc(a1-2)[GalNAc(a1-3)]Gal(b1-4)GlcNAc(b1-2)Man(a1-3)[Fuc(a1-2)[GalNAc(a1-3)]Gal(b1-4)GlcNAc(b1-2)Man(a1-6)]Man(b1-4)GlcNAc(b1-4)GlcNAc
# Method in brief: as §1
# [12] = target: Fuc(a1-2)[GalNAc(a1-3)]Gal(b1-4)GlcNAc(b1-3)Gal(b1-4)GlcNAc
# Method in brief: as §1
# [13] = target: Fuc(a1-2)[GalNAc(a1-3)]Gal(b1-4)GlcNAc(b1-6)GalNAc
# Method in brief: as §1
# [14] = target: Fuc(a1-3)[Gal(b1-4)]GlcNAc(b1-6)[Gal(b1-3)GlcNAc(b1-3)]Gal(b1-4)Glc
# Method in brief: as §1
# [15] = target: Fuc(a1-3)[GalNAc(b1-4)]GlcNAc
# Method in brief: as §1
# [16] = target: Gal(a1-3)Gal(b1-3)GlcNAc
# Method in brief: as §1
# [17] = target: Gal(b1-3)GlcNAc(b1-2)Man(a1-3)[GlcNAc(b1-4)][Gal(b1-3)GlcNAc(b1-2)Man(a1-6)]Man(b1-4)GlcNAc(b1-4)GlcNAc
# Method in brief: as §1
# [18] = target: Gal(b1-3)GlcNAc(b1-3)Gal(b1-4)GlcNAc(b1-2)[Gal(b1-3)GlcNAc(b1-3)Gal(b1-4)GlcNAc(b1-6)]Man(a1-6)[Gal(b1-3)GlcNAc(b1-3)Gal(b1-4)GlcNAc(b1-2)Man(a1-3)]Man(b1-4)GlcNAc(b1-4)[Fuc(a1-6)]GlcNAc
# Method in brief: as §1
# [19] = target: Gal(b1-3)GlcNAc(b1-3)Gal(b1-4)GlcNAc(b1-3)Gal(b1-4)GlcNAc(b1-2)[Gal(b1-3)GlcNAc(b1-3)Gal(b1-4)GlcNAc(b1-3)Gal(b1-4)GlcNAc(b1-6)]Man(a1-6)[Gal(b1-3)GlcNAc(b1-3)Gal(b1-4)GlcNAc(b1-3)Gal(b1-4)GlcNAc(b1-2)Man(a1-3)]Man(b1-4)GlcNAc(b1-4)[Fuc(a1-6)]GlcNAc
# Method in brief: as §1
# [20] = target: Gal(b1-3)[Fuc(a1-4)]GlcNAc(b1-3)Gal(b1-3)[Fuc(a1-4)]GlcNAc
# Method in brief: as §1
# [21] = target: Gal(b1-4)Glc
# Method in brief: as §1
# [22] = target: Gal(b1-4)GlcNAc(b1-3)Gal(b1-4)GlcNAc(b1-2)[Gal(b1-4)GlcNAc(b1-3)Gal(b1-4)GlcNAc(b1-6)]Man(a1-6)[Gal(b1-4)GlcNAc(b1-3)Gal(b1-4)GlcNAc(b1-2)Man(a1-3)]Man(b1-4)GlcNAc(b1-4)GlcNAc
# Method in brief: as §1
# [23] = target: Gal(b1-4)GlcNAc(b1-3)Gal(b1-4)GlcNAc(b1-3)Gal(b1-4)GlcNAc(b1-3)Gal(b1-4)GlcNAc(b1-2)[Gal(b1-4)GlcNAc(b1-3)Gal(b1-4)GlcNAc(b1-3)Gal(b1-4)GlcNAc(b1-3)Gal(b1-4)GlcNAc(b1-6)]Man(a1-6)[Gal(b1-4)GlcNAc(b1-3)Gal(b1-4)GlcNAc(b1-3)Gal(b1-4)GlcNAc(b1-3)Gal(b1-4)GlcNAc(b1-2)Man(a1-3)]Man(b1-4)GlcNAc(b1-4)[Fuc(a1-6)]GlcNAc
# Method in brief: as §1
# [24] = target: Gal(b1-4)GlcNAc(b1-6)Gal(b1-4)GlcNAc
# Method in brief: as §1
# [25] = target: Gal(b1-4)GlcNAc6P
# Method in brief: as §1
# [26] = target: Gal3S(b1-4)GlcNAc
# Method in brief: as §1
binder,measurement,setting,value
B1,glycan array binding signal (z-score),[1],0.469
same,glycan array binding signal (z-score),[2],-0.348
same,glycan array binding signal (z-score),[3],-0.4
same,glycan array binding signal (z-score),[4],0.643
same,glycan array binding signal (z-score),[5],2.63
same,glycan array binding signal (z-score),[6],-0.459
same,glycan array binding signal (z-score),[7],-0.292
same,glycan array binding signal (z-score),[8],-0.55
same,glycan array binding signal (z-score),[9],0.335
same,glycan array binding signal (z-score),[10],-0.112
same,glycan array binding signal (z-score),[11],3.39
same,glycan array binding signal (z-score),[12],-0.546
same,glycan array binding signal (z-score),[13],0.269
same,glycan array binding signal (z-score),[14],-0.768
same,glycan array binding signal (z-score),[15],-1.22
same,glycan array binding signal (z-score),[16],-1.1
same,glycan array binding signal (z-score),[17],0.003
same,glycan array binding signal (z-score),[18],6.11
same,glycan array binding signal (z-score),[19],4.94
same,glycan array binding signal (z-score),[20],-2.03
same,glycan array binding signal (z-score),[21],-1.09
same,glycan array binding signal (z-score),[22],-0.993
same,glycan array binding signal (z-score),[23],3.46
same,glycan array binding signal (z-score),[24],0.221
same,glycan array binding signal (z-score),[25],0.348
same,glycan array binding signal (z-score),[26],-0.174
